This assay is described as follows: qHTS for identification of novel therapeutic agents for treatment of microphthalmiaassociated transcription factor (MiT) renal cell carcinoma (RCC) (AID 1963991). Conditions: CellTiter-Glo, 48 h; for Potency: active = Z-AUC below -0.8 in all three lines; for z-score: stronger effect = lower value. An excerpt:
PI: Marston Linehan Ph.D.
Urologic Oncology Branch, Center for Cancer Research (CCR)
National Cancer Institute (NCI), National Institute of Health (NIH), Bethesda, Maryland
MiT-Renal Cell Carcinoma (RCC) is characterized by genomic translocations involving microphthalmia-associated transcription factor (MiT) family members TFE3, TFEB, or MITF. MiT-RCC represents a specific subtype of sporadic RCC that is predominantly seen in young patients and can present with heterogeneous histological features making diagnosis challenging. Moreover, the disease biology of this aggressive cancer is poorly understood and there is no accepted standard of care therapy for patients with advanced disease. Tumor-derived cell lines have been established from human TFE3-RCC providing useful models for preclinical studies. TFE3-RCC tumor derived cell lines and their tissues of origin were characterized by IHC and gene expression analyses. An unbiased high-throughput drug screen was performed to identify novel therapeutic agents for treatment of MiT-RCC. Potential therapeutic candidates were validated in in vitro and in vivo preclinical studies. Mechanistic assays were conducted to confirm the on-target effects of drugs. The results of a high-throughput small molecule drug screen utilizing three TFE3-RCC tumor-derived cell lines identified five classes of agents with potential pharmacological efficacy, including inhibitors of phosphoinositide-3-kinase (PI3K) and mechanistic target of rapamycin (mTOR), and several additional agents, including the transcription inhibitor Mithramycin A. Upregulation of the cell surface marker GPNMB, a specific MiT transcriptional target, was confirmed in TFE3-RCC and evaluated as a therapeutic target using the GPNMB-targeted antibody-drug conjugate CDX-011. […] The results of the high-throughput drug screen and validation studies in TFE3-RCC tumor-derived cell lines have provided in vitro and in vivo preclinical data supporting the efficacy of the PI3K/mTOR inhibitor.
SEQUENCE No. (e.g., 1, 2, 3, etc.); […] (e.g., Cells, Incubation, Reagent, etc.); VALUE; DESCRIPTION.
1; Cells; 3 uL; white, solid-bottom Grenier assay plate.
2; Compounds; 23 nL; Kalypsis pin-tool (Wako USA).
3; Incubation; 48 hr; 37 C, 5% CO2, 95% humidity.
4; Reagent; 3 uL; CellTiter-Glo reagent (Promega).
5; Incubation; 15 min; room temperature.
6; Detection; Luminescence; ViewLux plate reader (PerkinElmer).
NOTES (numbers refer to Sequence numbers above)
1. Quantitative high-throughput screening (qHTS) of 1912 pharmacologically defined small molecule compounds was conducted on three TFE3-fusion cell lines bearing three different fusion partners (UOK109, UOK124, UOK145). Briefly, 500 cells in complete growth media were plated into white, solid-bottom, 1536-well tissue culture treated plates (Grenier Cat. 789173-F) using a Multidrop Combi cassette dispenser.
2. Twenty-three nanoliter of 1912 pharmacologically defined small molecule compounds of the NCATS Mechanism Interrogation PlatE (MIPE) version 4.0 were added to each assay plate using a Pintool Dispenser (Wako) equipped with 1536 pin head.
3. Plates were covered with stainless steel gasketed lids and incubated for 48 hours at standard cell culture conditions.
4. Viability was assessed by adding 3uL of CellTiter-Glo detection reagent (Promega).
5. Plates were covered with gasket lids and incubated for 15 minutes at room temperature.
6. Luminescence was measured on a ViewLux plate reader (PerkinElmer). Post-screen data processing used DMSO controls as 100% viability and empty wells as 0% viability and dose response curve fitting was done for all 11 concentrations for each compound.

[1] abbreviates: TFE3-RCC UOK109 viability, measured here: UOK109 Z-AUC.
Where [2] appears, read: TFE3-RCC viability, measured here: UOK124 Z-AUC.
The mark [3] stands for this setting: TFE3-RCC viability, measured here: UOK145 Z-AUC.

Consider 11 molecules from PubChem BioAssay (NCATS).

Each structure is given as a SMILES string. Inconclusive results are not listed. Active and inactive are the calls of the source.
Potency means the concentration at half of the fitted maximal effect.

For the molecule `CC=C1NC(=O)[C@H]2CSSCCC=C[C@H](CC(=O)N[C@H](C(C)C)C(=O)N2)OC(=O)[C@H](C(C)C)NC1=O`, the Potency (TFE3-RCC UOK109 viability) was 33.2 nM (active). Besides, the z-score is -2.23 under setting [1], -4.08 under setting [2] and -2.33 under setting [3].
The matching figures for `CC[C@@]1(O)C(=O)OCc2c1cc1n(c2=O)Cc2cc3cc(O)ccc3nc2-1`: 1480 nM (active), -0.967, -1.78 and -2.02.
As for `CN1CC[C@@H](c2c(O)cc(O)c3c(=O)cc(-c4ccccc4Cl)oc23)[C@@H](O)C1`, for the setting “TFE3-RCC UOK109 viability”, the Potency was 118 nM (active). Further, the z-score under setting [1] is -2.54, the z-score under setting [2] is -1.53 and the z-score under setting [3] was -2.13.
With `Cc1c(CN2CCN(S(C)(=O)=O)CC2)sc2c(N3CCOCC3)nc(-c3cnc(N)nc3)nc12`, for the setting “TFE3-RCC UOK109 viability”, the Potency is 83.3 nM (active). Besides, the z-score runs as follows: under setting [1], -2.2; under setting [2], -2.43; under setting [3], -2.46.
Regarding `CC(NCc1ccc2c(c1)nc(NC(=O)c1ccc(-c3cn[nH]c3)s1)n2CC(C)(C)O)C(C)(C)C` (stereo unspecified), the Potency (TFE3-RCC UOK109 viability) is 935 nM (active). Also, the z-score by setting is: under setting [1], -1.95; under setting [2], -2.39; under setting [3], -1.22.
Consider `Cc1c(NC(=O)OC[C@@H]2COCCN2)cn2ncnc(Nc3ccc4c(cnn4Cc4cccc(F)c4)c3)c12`, for which the Potency (TFE3-RCC UOK109 viability) is 118 nM (active). Moreover, the z-score was -1.82 under setting [1], -1.81 under setting [2] and -2.05 under setting [3].
`CCN1CCN(CC(=O)Nc2ccc(-c3cccc4c(=O)cc(N5CCOCC5)oc34)c3sc4ccccc4c23)CC1`: the Potency (TFE3-RCC UOK109 viability) was 2640 nM (active). The z-score under setting [1] is -2, the z-score under setting [2] was -1.8 and the z-score under setting [3] is -2.12.
Turning to `CCOc1cc2ncc(C#N)c(Nc3ccc(F)c(Cl)c3)c2cc1NC(=O)C=CCN(C)C`, under “TFE3-RCC UOK109 viability”, the Potency was 11.8 nM (active). In addition, the z-score is -2.91 under setting [1], -1.47 under setting [2] and -1.07 under setting [3].
Turning to `Cn1c2cc(S(C)=O)sc2c2cnn(Cc3cccc(N)c3)c(=O)c21` (stereo unspecified), the z-score came out at 0.336 under setting [1], 0.595 under setting [2] and 0.401 under setting [3].
Taken in the same sequence, the figures for `O=c1[nH]c(=O)n(C2CCCO2)cc1F` (stereo unspecified) were 0.952, 1.45 and 0.901.
Regarding `O=C(O)Cn1nnc(-c2cc(N3CCC(Oc4cc(F)ccc4Br)CC3)no2)n1`, the z-score turned out to be 0.654 under setting [1], 0.371 under setting [2] and 1.36 under setting [3].
